Results: the supplement of paper PMC10338343
± gives the standard deviation.

System: MILI (PIWIL2) piRISC loaded with L1MC piRNA (26 nt)
Assay: pre-steady-state target cleavage rate (min^-1); guide: L1MC piRNA 5'p-UAACUAAAUACUAUGCAAGCUGUAGG; MIWI and MILI are mouse PIWI proteins and EfPiwi is from a freshwater sponge; tags in brackets are library labels; higher = faster piRNA-guided slicing of the target
Procedure, shortened: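 Using HEPES–potassium acetate buffer at 33 °C, 1 nM active affinity-purified piRISC with a single synthetic guide was mixed with 0.1 nM transcribed, DNA-blocked target RNA library for 0–8 or 0–960 min, with or without 500 nM GTSF1 partner protein. Uncleaved targets were sequenced and normalised to depth and to weakly complementary targets, and three trials were pooled with k3 capped at 0.0001 min^-1. A burst-and-steady-state fit gave the pre-steady-state cleavage rate.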

[1] = auxiliary factor: 500 nM mouse GTSF1
[2] = auxiliary factor: none (no GTSF1)

**Q.** Which “pre-steady-state target cleavage rate” value [1] does the source give for UCCUGGAACAGCUUGCAAAGUAUUUUGUUA here?
**A.** Its value is 0.0942 ± 0.021.

**Q.** With UCCUGGAUGUCGUUGCAUAGUAUUUAUGUUA as the sequence, how does the “pre-steady-state target cleavage rate” value [1] read?
**A.** Its value is 0.137 ± 0.04.

**Q.** Which “pre-steady-state target cleavage rate” value [1] does the source give for UCCUGGUACAGCUUGCAUAGUUUAUAGUUA here?
**A.** The value was 0.0525 ± 0.018.

**Q.** How did the “pre-steady-state target cleavage rate” value [1] turn out when UCCUCCUACAGCUUGCAUAGUUUUUUGUUA was run?
**A.** Its value is 0.0587 ± 0.013.

**Q.** With UCCUCCUACACGUUGCAUAGUAUUUACAAA as the sequence, how does the “pre-steady-state target cleavage rate” value [1] read?
**A.** The value was 0.062 ± 0.019.

**Q.** With UCCUGGAUGUCGAACGUAUUUAUUUAGUUA as the sequence, how does the “pre-steady-state target cleavage rate” value [2] read?
**A.** Its value is < 0.0001.

**Q.** For UCCUGGAUGUCCAUGCAUAGUAUUUUGUUA, which “pre-steady-state target cleavage rate” value [1] is on record?
**A.** The value was 0.00776 ± 0.0045.

**Q.** UCCUGCUAGUCCUUGCAUAGUAUUUACAAA was tested. Which “pre-steady-state target cleavage rate” value [1] did it give?
**A.** The value was 0.0056 ± 0.004.

**Q.** For UCCUGCUACACGUUGCAUAGUAUUUAGAAA, which “pre-steady-state target cleavage rate” value [1] is on record?
**A.** Its value is 0.0396 ± 0.013.

**Q.** UCCUGGAUCACGUUGCAUAGUAUUUUCAAA was tested. Which “pre-steady-state target cleavage rate” value [1] did it give?
**A.** The value was 0.0743 ± 0.025.

**Q.** Which “pre-steady-state target cleavage rate” value [2] does the source give for UCCUGGAUGUCGAACCAUUCUAUUUAGUUA here?
**A.** The value was < 0.0001.

**Q.** How did the “pre-steady-state target cleavage rate” value [1] turn out when UCCUGGAUGUCGAUGGAUAGUAUUUAGUAA was run?
**A.** The value was 0.00684 ± 0.0036.

**Q.** With UCCUGGAUCAGCUUGGAUAGUAUUUAGAUA as the sequence, how does the “pre-steady-state target cleavage rate” value [1] read?
**A.** Its value is 0.0949 ± 0.016.

**Q.** How did the “pre-steady-state target cleavage rate” value [1] turn out when UCCUCCUACAGCUUGCAUUCUAUUUAGUAA was run?
**A.** Its value is 0.0535 ± 0.017.

**Q.** Which “pre-steady-state target cleavage rate” value [2] does the source give for UCCUGGAUGUCGAACCAUAGUAAAUAGUUA here?
**A.** Its value is < 0.0001.

**Q.** With UCCUGGAUGUCGAACCAUAGUAAAAAGUUA as the sequence, how does the “pre-steady-state target cleavage rate” value [2] read?
**A.** The value was < 0.0001.

**Q.** Which “pre-steady-state target cleavage rate” value [1] does the source give for UCCUCCUACAGCUACCAUAGUAUUUAGUAA here?
**A.** The value was 0.141 ± 0.023.

**Q.** UCCUGGAUGUCGUUGCAUAGUAAUAAGUUA was tested. Which “pre-steady-state target cleavage rate” value [1] did it give?
**A.** The value was 0.0113 ± 0.004.

**Q.** UCCUGGAUGUCGAACCAAAGUAUUUAGAUA was tested. Which “pre-steady-state target cleavage rate” value [2] did it give?
**A.** The value was < 0.0001.

**Q.** Which “pre-steady-state target cleavage rate” value [1] does the source give for UCCUGGUACAGCAUGCAUAGAAUUUAGUUA here?
**A.** The value was 0.197 ± 0.07.

**Q.** With UCCUCCUACAGCAACCAUAGUAUUUAGAAA as the sequence, how does the “pre-steady-state target cleavage rate” value [1] read?
**A.** The value was 0.0741 ± 0.02.

**Q.** Which “pre-steady-state target cleavage rate” value [1] does the source give for UCCUGGAUCAGCUUGCAUUGUAUUUUCAAA here?
**A.** Its value is 0.00931 ± 0.0046.

**Q.** Which “pre-steady-state target cleavage rate” value [2] does the source give for UCCUGGAUGUCGAACGUUAGUUAUUUAGUUA here?
**A.** Its value is < 0.0001.

**Q.** With UCCUGGAUGUCCUUGCAAACUAUUUAGUUA as the sequence, how does the “pre-steady-state target cleavage rate” value [1] read?
**A.** Its value is 0.00732 ± 0.0037.

**Q.** How did the “pre-steady-state target cleavage rate” value [1] turn out when UCCUGGAUGUCGAUGCAUAGUAUUAUGUUA was run?
**A.** Its value is 0.0412 ± 0.011.

**Q.** Which “pre-steady-state target cleavage rate” value [1] does the source give for UCCUGGAUCACCUUGCAUAGUAUAUAGUUA here?
**A.** The value was 0.227 ± 0.041.

**Q.** UCCUGGAUCAGCUUCCAUAGUAAUUAGUUA was tested. Which “pre-steady-state target cleavage rate” value [1] did it give?
**A.** Its value is 0.00494 ± 0.004.

**Q.** With UCCUGGAUGUGCUUGCAUAGUAAAAAGUUA as the sequence, how does the “pre-steady-state target cleavage rate” value [1] read?
**A.** The value was 0.0196 ± 0.0079.

**Q.** For UCCUGCUACAGCUUGCAUAAGUAUUUAGUUA, which “pre-steady-state target cleavage rate” value [1] is on record?
**A.** The value was 0.0171 ± 0.0064.

**Q.** How did the “pre-steady-state target cleavage rate” value [1] turn out when UCCUCCUACACCUUGCAUACUAUUUAGUUA was run?
**A.** The value was 0.0962 ± 0.025.

**Q.** UCCUGGUACAGCUUGCAUUGUAUUUACUUA was tested. Which “pre-steady-state target cleavage rate” value [1] did it give?
**A.** Its value is 0.05 ± 0.015.

**Q.** How did the “pre-steady-state target cleavage rate” value [1] turn out when UCCUGGAUGUGCUUGCAUAGUAUUUAGAUA was run?
**A.** Its value is 0.0576 ± 0.014.

**Q.** UCCUGGUACAGCUUGCAUAGUUUUUACAAA was tested. Which “pre-steady-state target cleavage rate” value [1] did it give?
**A.** Its value is 0.0185 ± 0.0077.

**Q.** UCCUGGAUGUCGAAGCAUAGUAUUUACGUUA was tested. Which “pre-steady-state target cleavage rate” value [1] did it give?
**A.** Its value is 0.0359 ± 0.0066.

**Q.** UCCUGGAACUCGUUGCAUAGUAUUUUCAAA was tested. Which “pre-steady-state target cleavage rate” value [1] did it give?
**A.** Its value is 0.0397 ± 0.011.

**Q.** With UCCUGGAUGUCGAAGUCAUAGUAUUUAGUUA as the sequence, how does the “pre-steady-state target cleavage rate” value [1] read?
**A.** The value was 0.00447 ± 0.003.

**Q.** With UCCUGCUACAGCUUGCAUAGAUUUUUCAAA as the sequence, how does the “pre-steady-state target cleavage rate” value [1] read?
**A.** Its value is 0.0091 ± 0.0044.

**Q.** How did the “pre-steady-state target cleavage rate” value [1] turn out when UCCUCCUACUCCUUGCAUAGUAUUUUCAAA was run?
**A.** Its value is 0.0534 ± 0.015.

**Q.** For UCCUGGAUGAGCAACCAUAGUAUUUAGUUA, which “pre-steady-state target cleavage rate” value [1] is on record?
**A.** Its value is 0.0437 ± 0.011.

**Q.** UCCUGGAUCAGCUUGCAUAGUAUUUAGCUA was tested. Which “pre-steady-state target cleavage rate” value [1] did it give?
**A.** Its value is 0.00534 ± 0.0036.

**Q.** UCCUGGAUGUCGAACGUAUCUAUUAAGUUA was tested. Which “pre-steady-state target cleavage rate” value [2] did it give?
**A.** Its value is < 0.0001.

**Q.** For UCCUGGAUGUCGAAGCAUAGUCUUUAGUUA, which “pre-steady-state target cleavage rate” value [1] is on record?
**A.** The value was 0.0102 ± 0.0051.

**Q.** How did the “pre-steady-state target cleavage rate” value [1] turn out when UCCUGGAACAGCUUGCAUAGUAUAUUCAAA was run?
**A.** Its value is 0.0758 ± 0.022.

**Q.** With UCCUCCUACAGGUUGCAUAGUAUUUACUUA as the sequence, how does the “pre-steady-state target cleavage rate” value [1] read?
**A.** Its value is 0.0691 ± 0.015.

**Q.** How did the “pre-steady-state target cleavage rate” value [1] turn out when UCCUGGAUGAGCUUGCAUAGUAUUUGUUA was run?
**A.** Its value is 0.118 ± 0.028.

**Q.** Which “pre-steady-state target cleavage rate” value [1] does the source give for UCCUGCUACACGUUGCAUAGUAUUUACAAA here?
**A.** The value was 0.0287 ± 0.01.

**Q.** With UCCUGGAUGUCGAAGCAUAGUAUUUGAGUUA as the sequence, how does the “pre-steady-state target cleavage rate” value [1] read?
**A.** The value was 0.0579 ± 0.012.

**Q.** With UCCUGGAUGUCGAACGUUAGUAUUUGUUA as the sequence, how does the “pre-steady-state target cleavage rate” value [2] read?
**A.** Its value is < 0.0001.

**Q.** For UCCUGGUACAGCUUGGAUUGUAUUUAGUUA, which “pre-steady-state target cleavage rate” value [1] is on record?
**A.** The value was 0.0395 ± 0.013.

**Q.** UCCUGGAUCAGCUUGCAUAGUUUUUAGAAA was tested. Which “pre-steady-state target cleavage rate” value [1] did it give?
**A.** The value was 0.0202 ± 0.0088.

**Q.** With “UCCUGGAUGUCCUUGCAUACAUAAAUCAAA [g12:g19:cont:t1A]” as the sequence, how does the “pre-steady-state target cleavage rate” value [2] read?
**A.** Its value is < 0.0001.

**Q.** With “UCCUGGAUCAGCUUGCAUAGUUAAAUCAAA [g10:g22:cont:t1A]” as the sequence, how does the “pre-steady-state target cleavage rate” value [1] read?
**A.** The value was 0.00426 ± 0.0036.

**Q.** How did the “pre-steady-state target cleavage rate” value [1] turn out when UCCUGGAUGUCGAACCAUAGUAUUUAGUUUA was run?
**A.** The value was 0.00592 ± 0.0031.

**Q.** With UCCUGGAUGAGCUUGCAUAGUUAAUAGUUA as the sequence, how does the “pre-steady-state target cleavage rate” value [1] read?
**A.** Its value is 0.00524 ± 0.004.

**Q.** For UCCUGGAACAGCUUGCAUAGUUAAUAGUUA, which “pre-steady-state target cleavage rate” value [1] is on record?
**A.** Its value is 0.0282 ± 0.01.

**Q.** UCCUGGAUGUCGAACGAUAGUAAUAAGUUA was tested. Which “pre-steady-state target cleavage rate” value [1] did it give?
**A.** Its value is < 0.0001.

**Q.** Which “pre-steady-state target cleavage rate” value [1] does the source give for UCCUGGAUCUGCUUGCAUAGUAUUUACAAA here?
**A.** Its value is 0.104 ± 0.022.

**Q.** Which “pre-steady-state target cleavage rate” value [1] does the source give for UCCUGGAUCAGCUUGCAUAGUAAAUAGAAA here?
**A.** Its value is 0.0183 ± 0.0078.

**Q.** UCCUGGUACAGCUUGCAUAGUUUUUAGAUA was tested. Which “pre-steady-state target cleavage rate” value [1] did it give?
**A.** Its value is 0.0378 ± 0.017.

**Q.** Which “pre-steady-state target cleavage rate” value [2] does the source give for “UCCUGGAUGUCGAACGUAAGUAUUUAGUUC [g2:g12:cont:t1C]” here?
**A.** Its value is < 0.0001.
